Screening results from PubChem BioAssay.
Pf Dd2 inh – inhibitors of Plasmodium falciparum Dd2 growth; P. falciparum Dd2 growth, SYBR Green, 72 h; Potency, µM (series often up to 28.9 µM), without a hit: at the top dose activity, negative = inhibition, usual class: inhibitors; actives 4.3% (n = 120,000); AID 1347417; active = well fitted inhibition curve with a large enough effect;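 also: plate controls were DMSO vehicle for no effect and reference drug for full effect; nearly all actives have a fitted effect of over 65% in size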
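Infected erythrocytes (Dd2, 0.3% parasitemia, 2.5% hematocrit final) are added to compound in RPMI-1640/Albumax II medium, grown 72 h at 37C in low oxygen, then lysed with saponin/Triton-X containing SYBR Green and read by fluorescence.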
Active calls of the source: *; i = inactive; [ ] = dose if it differs, or a comment. Only a selection was taken, and hits are over-represented in it overall. Potency is read from the fitted curve at half-maximal effect.

SMILES	Pf Dd2 inh
COc1ccc(C(=O)N2CCOCC3(CN(Cc4cccc(C#N)c4)C3)C2)cc1OC	i
Cc1ccc(-c2nc(-c3nnn4c3COC(c3ccccc3Cl)C4)no2)s1 (configuration not stated)	i
CCc1cc(C(=O)N2CCC3(CC2)CC(c2ccccc2)C(=O)N3)cs1 (configuration not stated)	-14%
O=C(N[C@@H]1CN(Cc2cc(F)c(F)c(F)c2)C[C@H]1CO)C1CC1	-12%
COc1ccc(N2C(=O)CSC23C(=O)N(CC(N)=O)c2ccccc23)cc1 (configuration not stated)	7%
O=C(NCc1ccccc1)N1CC[C@H](c2nc3ccc(F)cc3[nH]2)C1	i
COC[C@@H]1CCCN1Cc1cc2ccc(C)cc2nc1-c1ccc(OC)cc1	14µM*
O=C(c1cocn1)N1C[C@@H](COc2ccncc2)[C@H](c2ccccn2)C1	6%
Cc1ccc(CN2CCn3c(nnc3[C@@H]3C[C@@H](O)CN3Cc3cccnc3)C2)o1	10%
COc1ccc(CN2Cc3[nH]cnc3C[C@H]2C(=O)NC2CCCCC2)c2ccccc12	11µM*
Cc1ccc(-c2c3c(=O)n(C)c(=O)n(C)c3cn2-c2cc(C)ccc2O)cc1	5.6µM*
FC1(F)CN[C@H](c2nc(-c3ncccn3)no2)C1	19%
O=C(NCCc1cccs1)c1cc2n(n1)CC(c1ccc3c(c1)OCO3)OC2 (configuration not stated)	i
O=C(c1ccccc1F)N1CCc2nc(-c3ccc(Cl)cc3)nc(-c3ccccc3)c2C1	i
COc1ccccc1Cn1cc(C(=O)c2ccc(Cl)cc2)c(=O)c2ccccc21	i
Cc1ccc(C(=O)NC2CCN(c3cc(-c4ccc(F)cc4)[nH]n3)C2)cc1 (configuration not stated)	i
O=C(CC1CCOC2(CCN(S(=O)(=O)Cc3ccccc3F)CC2)C1)NC1CC1 (configuration not stated)	i
CCCn1cc(S(=O)(=O)c2ccc(OC)cc2)c(=O)c2cc(F)c(N3CCCC(C)C3)cc21 (configuration not stated)	11µM*
CCCN1CCC(N2CCCC(Cc3ccccc3)(C(=O)OCC)C2)CC1 (configuration not stated)	5µM*
CCN1CCN(c2cc(C)c3cc(NC(=O)/C=C/c4cccc(Cl)c4)ccc3n2)CC1	3.2µM*
CC(C)C[C@@H]1N[C@H](C(=O)NC2CCC2)Cc2cn(Cc3nccn3C)c3cccc1c23	10µM*
Cc1cc(C(=O)N2C[C@@H](Oc3cccnc3)C[C@H]2C(=O)N2CCOCC2)n(C)n1	13%
CC(C)N1CC2CCC(C1)N2Cc1cccc(C#N)c1	-8%[44.1 µM]
CC(=O)N1CCN(C[C@@H]2C=C(C)[C@H](Cc3nnc(-c4ccccc4F)o3)C[C@H]2C(C)C)CC1	13µM*
F[C@@H]1CN(Cc2ccc3c(c2)OCCO3)C[C@@H]1OCc1nc2ccccc2[nH]1	i
SMILES	Pf Dd2 inh
Cc1cc2nc(N(Cc3cccnc3)C(=O)c3ccc(Cl)s3)sc2cc1C	45%
COc1ccc(Nc2cc(C(=O)NC3CCCC3)c3ccccc3n2)cc1	4%
COc1cc(CNCCSc2nnnn2C)ccc1OCc1ccc(F)cc1	i
COc1cccc(CC(=O)N2CCC(c3n[nH]c(=O)n3Cc3ccc(F)cc3)CC2)c1	-4%
CN1CCN(c2ccc(-c3cc4c(ccn4C)c(C(=O)NCc4cccnc4)n3)cc2)CC1	6.3µM*
Cc1ccsc1C(=O)N1CCC(c2nc(C3CCOCC3)no2)C1 (configuration not stated)	16%
COc1ccc(-c2onc(C)c2C(=O)NCCc2cccc(OC)c2)cc1	6%
COCC(=O)NC1CCC12CCN(C(=O)CC1CCCC1)CC2 (configuration not stated)	-7%
CN(C)c1ccc(-c2nc3ccc(Cl)cn3c2Nc2ccc3c(c2)OCCO3)cc1	i
CCOC(=O)c1ccc(NC(=O)c2c(NCc3cc(OC)c(OC)cc3OC)sc3c2CCCC3)cc1	13µM*
CCCCNC(=O)c1nnn2c1COC(c1ccc(F)cc1)C2 (configuration not stated)	-2%
COC(=O)[C@H](NC(=O)[C@@H]1C[C@H](NC(=O)Nc2ccc(F)cc2F)CN1C(=O)c1cccn1C)C(C)C	14%
O=C(CCC1CCCN(S(=O)(=O)c2ccccc2)C1)N1CCN(c2ccccn2)CC1 (configuration not stated)	i
Cc1cccc(Nc2ncc(NC(=O)c3cccc(F)c3)c(Nc3cccc(C)c3)n2)c1	2.2µM*
COc1cc(NC(=O)c2nn(C)c3c2CS(=O)(=O)c2ccccc2-3)cc(OC)c1	-21%
O=c1[nH]c(C2CCCN(CC3CC3)C2)nn1-c1ccccc1 (configuration not stated)	i
Cc1ccc2oc(=O)c3cnn(CC(=O)Nc4cccc(C(F)(F)F)c4)c3c2c1	1.1µM*
Cc1ccccc1-c1noc(-c2ccc(NCC3CCCO3)c([N+](=O)[O-])c2)n1 (configuration not stated)	8%
O=C(C1CC1)N1CCC(OCCOc2cccnc2)CC1	53%
CCN1C(=O)c2ccccc2Sc2ccc(NC(=O)c3ccc(C#N)cc3)cc21	23%
Cn1cc(CCC(=O)NCc2ccc(Cl)cc2)c2ccccc21	29%
CCNC(=O)N1CCCN(C)c2ccccc21	6%
CCOc1ccc(NC(=O)Cn2cc(C(=O)C3CC3)c3ccccc32)cc1	5%
CC(=O)Nc1ccc(S(=O)(=O)Nc2nc3n(n2)C(c2ccccc2)C=C(c2ccc(Cl)cc2)N3)cc1 (configuration not stated)	13%
COc1ccc(S(=O)(=O)N2CCc3c(C(=O)Nc4cccc(C)c4)cccc32)cc1	i
SMILES	Pf Dd2 inh
Cc1cc(C(=O)N2[C@@H]3CC[C@H]2CC(NC(=O)c2ccc(F)cc2)C3)n[nH]1 (some centres not stated)	-14%
Cc1nnc(CN(C)c2ccc(-c3nc(CCCc4ccccc4)no3)cn2)o1	i
CCCS(=O)(=O)c1nc(S(=O)(=O)c2ccc(C)cc2)c(N(CC)CC)s1	i
CC[C@@]1(O)CCN(C(=O)c2cccc(CCC(C)(C)O)c2)C[C@H]1O	-12%
CN1CC2(C1)C(=O)N(C)C(=O)[C@@H]1C[C@@H](O)CN12	20%[44.1 µM]
CN1CCN(C(=O)c2cccnc2)CC12CCC(=O)N(CC1CC1)CC2 (configuration not stated)	-10%
O[C@@H]1C[C@@H](c2nc(C3CC3)no2)N(Cc2cccs2)C1	-11%[44.1 µM]
COc1cccc(-c2noc(CC3CCN(C(=O)c4ccc(F)c(F)c4)CC3)n2)c1	-14%
COc1ccc(-c2ccnc(-c3nnc(C)n3C3CCCCC3)c2)cc1OC	-1%[44.1 µM]
O=C(NC1CCCCC1)C1CN(S(=O)(=O)c2ccccc2F)CC12CCOCC2 (configuration not stated)	-18%
CCOC(=O)C1CCN(C(=O)c2cc3sc(C)cc3n2C)CC1	-4%
Cc1ccc(S(=O)(=O)C(CNC(=O)Cc2ccc(Cl)cc2)c2cccs2)cc1 (configuration not stated)	2%
COc1cc2c(cc1OC)C(CNC(=O)C1CCCC1)N(C(=O)Nc1cccc(C)c1)CC2 (configuration not stated)	11µM*
CCOc1ccc(S(=O)(=O)c2c(C(=O)c3ccc(C)c(C)c3)cnc3ccccc23)cc1	7.9µM*
CN(Cc1cccc(C(F)(F)F)c1)Cc1ccccc1C(F)(F)F	-3%[44.1 µM]
CC1(c2ccccc2)N(Cc2ccccc2F)C(=O)OC12CCN(Cc1cccnc1N)CC2 (configuration not stated)	-9%
Cc1cn2nc(C(=O)N3CCC(NC(=O)c4ccc(F)c(F)c4)CC3)cc2c(=O)[nH]1	-16%
